Laboratory results from PubChem BioAssay (EPA / NIEHS).
Records with an inconclusive call do not appear. The source made the active and inactive calls. Rule for the calls, unless noted: active = hit-call score of the fitted dose curve at least 0.9, where 1 is the maximum; inactive = score below 0.9.

Assays:
[1] = CEETOX_H295R_DOC_noMTC: CeeTox H295R High-throughput Steroidogenesis Assay for DOC, maximum tolerated concentration (MTC) filtered results only (AID 2283918); details: actives raise or lower the signal
Summary of the method: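 H295R cells prestimulated 48 h with 10 uM forskolin, then exposed 48 h to chemical in 0.1% DMSO. 11-Deoxycorticosterone in medium measured by MTBE extraction and HPLC-MS/MS; bidirectional fit vs DMSO, no MTC filter.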

[2] = CEETOX_H295R_PROG_noMTC: CeeTox H295R High-throughput Steroidogenesis Assay for Progesterone (PROG), maximum tolerated concentration (MTC) filtered results only (AID 2283920); details: actives raise or lower the signal
Summary of the method: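 Readout: medium progesterone by MTBE extraction, reverse-phase C18 HPLC, ESI-positive MS/MS. Human H295R cells, 10 uM forskolin pretreatment 48 h, chemical 48 h in 0.1% DMSO. Gain or loss fitted against DMSO baseline.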

[3] = CEETOX_H295R_ESTRADIOL_noMTC: CeeTox H295R High-throughput Steroidogenesis Assay for Estradiol, maximum tolerated concentration (MTC) filtered results only (AID 2283919); details: actives raise or lower the signal
Summary of the method: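 Readout: dansyl-derivatized estradiol quantified by LC-MS/MS in medium from H295R cells dosed 48 h (0.1% DMSO) following 48 h forskolin (10 uM) prestimulation. Gain or loss of signal fitted against DMSO; no MTC filtering applied.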

[4] = CEETOX_H295R_ESTRONE_noMTC: CeeTox H295R High-throughput Steroidogenesis Assay for Estrone, maximum tolerated concentration (MTC) filtered results only (AID 2283921); details: actives raise or lower the signal
Summary of the method: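 Estrone in spent medium, quantified by tandem MS following dansyl chloride derivatization, after 48 h chemical exposure (0.1% DMSO) of forskolin-prestimulated (10 uM, 48 h) H295R cells; concentrations not MTC-filtered, bidirectional fit against DMSO.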

[5] = CEETOX_H295R_TESTO_noMTC: CeeTox H295R High-throughput Steroidogenesis Assay for Testosterone (TESTO), maximum tolerated concentration (MTC) filtered results only (AID 2283924); details: actives raise or lower the signal
Summary of the method: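 Medium testosterone, measured by HPLC-MS/MS after liquid-liquid extraction, was fitted in both directions relative to DMSO without MTC filtering. Adrenal H295R cells received 48 h chemical exposure (0.1% DMSO final) after 48 h forskolin (10 uM) prestimulation; viability by MTT.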

PGR (gene 5241) [6] = target: PGR (gene 5241) (UniProt P06401); assay: TOX21_PR_BLA_Followup_Antagonist_ratio: Tox21 HEK293 Progesterone Receptor (PR) Antagonism Beta-lactamase Follow-Up Assay, Ratio (AID 2283934; active = hit-call score of the fitted dose curve at least 0.9, where 1 is the maximum;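 note: PR-UAS-bla HEK293T cells stimulated with 1 nM R5020 agonist for 16 hr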)
PGR (gene 5241), sequence (P06401 whole entry, looked up): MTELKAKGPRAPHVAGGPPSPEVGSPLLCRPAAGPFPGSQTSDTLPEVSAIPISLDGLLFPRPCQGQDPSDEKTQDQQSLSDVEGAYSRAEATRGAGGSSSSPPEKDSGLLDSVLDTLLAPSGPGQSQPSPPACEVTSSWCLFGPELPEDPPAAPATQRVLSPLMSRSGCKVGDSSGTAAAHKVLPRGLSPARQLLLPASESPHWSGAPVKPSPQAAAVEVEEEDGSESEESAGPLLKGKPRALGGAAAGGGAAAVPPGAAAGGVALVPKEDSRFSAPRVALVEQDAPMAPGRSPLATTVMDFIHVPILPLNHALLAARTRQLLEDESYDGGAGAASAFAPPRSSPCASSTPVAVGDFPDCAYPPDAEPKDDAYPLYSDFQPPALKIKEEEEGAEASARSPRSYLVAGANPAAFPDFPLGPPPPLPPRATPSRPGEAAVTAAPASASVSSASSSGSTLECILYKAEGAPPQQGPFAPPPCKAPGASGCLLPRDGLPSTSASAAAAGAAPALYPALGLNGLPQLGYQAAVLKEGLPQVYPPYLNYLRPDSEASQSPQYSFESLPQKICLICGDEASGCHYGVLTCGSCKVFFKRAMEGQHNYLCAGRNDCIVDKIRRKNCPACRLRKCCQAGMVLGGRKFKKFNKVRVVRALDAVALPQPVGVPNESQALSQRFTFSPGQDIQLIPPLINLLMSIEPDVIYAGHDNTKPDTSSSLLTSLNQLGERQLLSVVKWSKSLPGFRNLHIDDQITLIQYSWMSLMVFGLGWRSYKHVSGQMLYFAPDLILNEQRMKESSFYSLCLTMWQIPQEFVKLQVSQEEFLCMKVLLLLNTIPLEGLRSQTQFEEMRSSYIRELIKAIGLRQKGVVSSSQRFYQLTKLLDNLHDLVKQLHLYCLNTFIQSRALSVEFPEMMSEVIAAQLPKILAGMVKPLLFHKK
Summary of the method: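 Readout is the blue/green (ch2/ch1) substrate cleavage ratio after 2 hours at room temperature, following 16 hr co-treatment of PR-bla HEK293T cells with compound and 1nM promegestone. Multiplexed CellTiter-Glo viability flags cytotoxicity; DMSO baseline.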

[7] = TOX21_PR_BLA_Followup_Antagonist_viability: Viability Assessment in the Tox21 HEK293 Progesterone Receptor (PR) Antagonism Beta-lactamase Follow-Up Assay (AID 2283936; active = hit-call score of the fitted dose curve at least 0.9, where 1 is the maximum;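 note: cells exposed to compound with R5020 agonist for 16 h; hits lower the luminescence signal meaning cytotoxicity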)
Procedure: TOX21_PR_BLA_Followup is a secondary assay for specificity for the TOX21_PR_BLA_Agonist assay. To differentiate true PR agonists from cytotoxic substances, this follow up assay is multiplexed with a cell viability assay. The compounds were also tested for auto fluorescence that may interfere with the biological target readout resulting in potential false positives and/or negatives. To identify the compounds that stimulate PR signaling, a PR-UAS-bla GripTite cell line i.e. PR-UAS-bla HEK293T (Invitrogen, Carlsbad, CA, USA) containing a beta-lactamase reporter gene under the control of an UAS response element was used to screen Tox21 10K compound library. The cytotoxicity of the Tox21 compound library against the PR-bla cell line was tested in parallel by measuring the cell viability using CellTiter-Glo assay in the same wells. TOX21_PR_BLA_Followup_Antagonist_viability is a component of the TOX21_PR_BLA_Followup_Antagonist assay. This component measures cell viability using the CellTiter-Glo Luciferase-coupled ATP quantitation.TOX21_PR_BLA_Followup_Antagonist_viability used a type of viability reporter where loss-of-signal activity can be used to understand changes in the cell viability. Furthermore, this assay endpoint can be referred to as a secondary readout, because this assay has produced multiple assay endpoints where this one serves a viability function. […]

[8] = target: Thyroid hormone receptor alpha (Rattus norvegicus) + Thyroid hormone receptor beta (Rattus norvegicus) (UniProt P18113+P63059); assay: TOX21_TR_LUC_GH3_Agonist_Followup: Tox21 GH3 Thyroid Hormone Receptor Agonism Luciferase Follow-Up Assay (AID 2283939; active = hit-call score of the fitted dose curve at least 0.9, where 1 is the maximum)
Thyroid hormone receptor alpha (Rattus norvegicus) + Thyroid hormone receptor beta (Rattus norvegicus), sequence (P63059 whole entry, looked up): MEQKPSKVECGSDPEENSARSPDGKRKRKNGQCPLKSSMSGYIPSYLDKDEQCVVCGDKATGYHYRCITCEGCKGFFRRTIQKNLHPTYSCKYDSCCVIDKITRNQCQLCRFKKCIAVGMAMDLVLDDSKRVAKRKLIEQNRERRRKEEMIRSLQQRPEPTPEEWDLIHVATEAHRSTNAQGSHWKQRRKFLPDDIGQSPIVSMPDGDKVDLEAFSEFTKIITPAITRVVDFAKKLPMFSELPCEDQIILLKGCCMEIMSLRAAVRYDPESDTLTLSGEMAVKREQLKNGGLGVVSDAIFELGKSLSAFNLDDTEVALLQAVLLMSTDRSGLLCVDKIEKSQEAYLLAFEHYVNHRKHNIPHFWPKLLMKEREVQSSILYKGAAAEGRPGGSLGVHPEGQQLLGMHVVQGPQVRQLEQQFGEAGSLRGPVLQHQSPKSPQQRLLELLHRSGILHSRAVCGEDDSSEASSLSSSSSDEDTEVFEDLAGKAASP
Thyroid hormone receptor alpha (Rattus norvegicus) + Thyroid hormone receptor beta (Rattus norvegicus), sequence (P18113 whole entry, looked up): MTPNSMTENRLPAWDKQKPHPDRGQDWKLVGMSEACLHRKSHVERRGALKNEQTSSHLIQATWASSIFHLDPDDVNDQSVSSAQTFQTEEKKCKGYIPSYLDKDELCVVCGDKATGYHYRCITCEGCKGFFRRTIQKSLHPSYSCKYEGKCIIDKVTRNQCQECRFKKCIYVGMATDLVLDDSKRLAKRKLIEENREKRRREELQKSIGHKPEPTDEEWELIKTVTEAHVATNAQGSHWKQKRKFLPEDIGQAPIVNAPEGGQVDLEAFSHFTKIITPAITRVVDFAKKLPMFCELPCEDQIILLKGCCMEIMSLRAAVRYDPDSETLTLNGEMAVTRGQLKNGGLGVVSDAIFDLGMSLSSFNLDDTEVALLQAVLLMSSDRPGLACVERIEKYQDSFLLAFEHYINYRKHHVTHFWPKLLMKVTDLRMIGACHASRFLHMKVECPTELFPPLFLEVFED
Summary of the method: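 Agonist-mode confirmatory run: 15 concentrations (5 nM to 92 uM final) on GH3 rat pituitary cells, 24 h at 37C/5% CO2, T3 as positive control. Luminescence read with ONE-Glo after 30 min.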

[9] = TOX21_PR_BLA_Followup_Agonist_viability: Viability Assessment in the Tox21 HEK293 Progesterone Receptor (PR) Agonism Beta-lactamase Follow-Up Assay (AID 2283935; active = hit-call score of the fitted dose curve at least 0.9, where 1 is the maximum;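 note: signal loss means lower viability so actives are cytotoxic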)
Summary of the method: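 Run multiplexed with the beta-lactamase FRET read, this endpoint measures ATP by CellTiter-Glo luminescence (30 min, room temperature). PR-UAS-bla HEK293T cells received compound 6 hr after plating and were then incubated 16 hr at 37C in 2% stripped serum.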

PGR (gene 5241) [10] = target: PGR (gene 5241) (UniProt P06401); assay: TOX21_PR_LUC_Followup_Antagonist: Tox21 HEK293 Progesterone Receptor (PR) Antagonism Luciferase Follow-Up Assay (AID 2283938; active = hit-call score of the fitted dose curve at least 0.9, where 1 is the maximum;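 note: curve fitted upward as signal gain over DMSO baseline despite antagonist label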)
Summary of the method: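 Luciferase reporter in HEK293-PR-A-luc cells: 16 h compound treatment at 37C, ONE-Glo luminescence detection, DMSO as negative control and baseline.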

## O=S(=O)(O)c1ccc(N=Nc2c(O)ccc3cc(S(=O)(=O)O)ccc23)cc1
[1]
  outcome: inactive
[2]
  outcome: inactive

## Cc1nc(-c2ccccn2)ncc1C(=O)Nn1cc(C)c2cc(F)ccc21
[1]
  AC50: 5.19 µM (active)
[3]
  outcome: inactive
[2]
  AC50: 3.34 µM (active)
[4]
  outcome: inactive
[5]
  AC50: 11.5 µM (active)

## c1ccc2cc3ccccc3cc2c1
[1]
  outcome: inactive
[3]
  outcome: inactive
[2]
  outcome: inactive
[4]
  outcome: inactive

## NC(=O)N(O)[C@@H]1COc2cc(OCc3ccccc3)ccc21
PGR (gene 5241) [6]
  outcome: inactive
[7]
  outcome: inactive

## Cn1c(=O)c2[nH]cnc2n(C)c1=O
[8]
  outcome: inactive

## CC(C)C(=O)Nc1ccc([N+](=O)[O-])c(C(F)(F)F)c1
PGR (gene 5241) [6]
  AC50: 46.1 µM (active)
[9]
  outcome: inactive
[7]
  outcome: inactive
PGR (gene 5241) [10]
  outcome: inactive
